Some test systems named below: SRPK3; STK16; STK33; STK35; STK36; STK39; SYK; SgK110; TAOK1; TAOK2; TAOK3; TBK1; TEC; TESK1; TGFBR1; TGFBR2; TIE1; TLK1.
Holding throughout (details): concentration: 1 μM, replicates: in singlicate; n = 1
A further assay relates to T1, TAK1.
T1 construct: gene MAP3K7

The subject of another assay is T2, TIE2.
T2 construct: gene TEK
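Also: KINOMEscan kinase panel screen.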

In the case of `Cc1cccc(-c2nc(-c3ccc(S(C)(=O)=O)cc3)sc2-c2ccncc2)c1`, the “%Inh” value stood at 10% with SRPK3; 19% in the assay on STK16; 0% with STK33; 3% in the assay with STK35; 30% with STK36; 15% with STK39. Also, the “%Inh” value with SYK is reported as 25%; in the assay with SgK110, 2%; in the assay with TAK1, 3%; with TAOK1 it was 0%; in the assay on TAOK2, 0%; in the assay with TAOK3, 0%. For the same compound, the “%Inh” value came out at 0% in the assay with TBK1; 26% in the assay on TEC; 0% in the assay on TESK1; 16% in the assay with TGFBR1; 0% in the assay with TGFBR2; 0% in the assay on TIE1. The “%Inh” value is 0% in the assay on TIE2 and 13% with TLK1.
As to `Fc1ccc(-c2ncn(CCCN3CCOCC3)c2-c2ccccn2)cc1` [SB-211742], the “%Inh” value is listed as 3% in the assay on SRPK3; 0% in the assay on STK16; 7% in the assay on STK33; 0% in the assay on STK35; 0% in the assay with STK36; 0% in the assay on STK39. Also, the “%Inh” value in the assay with SYK is listed as 17%; in the assay with SgK110 it was 16%; in the assay with TAK1 it was 0%; in the assay on TAOK1, 0%; in the assay on TAOK2, 5%; in the assay on TAOK3 it was 0%. The “%Inh” value is given as 21% in the assay on TBK1; 0% in the assay on TEC; 0% with TESK1; 52% in the assay on TGFBR1; 6% with TGFBR2; 0% in the assay with TIE1. In addition, the results for the “%Inh” value with TIE2 and in the assay with TLK1 were 27% and 0%, respectively.
Regarding `COc1cc2c(cc1OCCN1CCN(C)CC1)ncc1c3ccc(C#N)cc3[nH]c21`, the “%Inh” value is recorded as 0% in the assay with SRPK3; 10% with STK16; 25% in the assay on STK33; 0% in the assay on STK35; 0% in the assay on STK36; 11% in the assay on STK39. Also, the “%Inh” value is 8% with SYK; 0% with SgK110; 90.6% in the assay with TAK1; 0% with TAOK1; 13% in the assay on TAOK2; 0% with TAOK3. In addition, the “%Inh” value came out at 83% in the assay with TBK1; 0% in the assay with TEC; 0% with TESK1; 0% with TGFBR1; 0% in the assay on TGFBR2; 0% in the assay on TIE1. In addition, the “%Inh” value with TIE2 was found to be 6%; in the assay on TLK1, 37%.
As for `Cl.Nc1ncnc2occ(-c3ccc(NC(=O)Nc4cc(C(F)(F)F)ccc4F)cc3)c12` [SB-707548], the “%Inh” value is 0% in the assay with SRPK3; 8% in the assay on STK16; 87% with STK33; 37% in the assay on STK35; 0% in the assay with STK36; 14% with STK39. The “%Inh” value is given as 68% in the assay on SYK; 0% with SgK110; 98.6% in the assay with TAK1; 13% in the assay on TAOK1; 22% in the assay on TAOK2; 17% in the assay on TAOK3. The “%Inh” value turned out to be 35% in the assay with TBK1; 4% in the assay on TEC; 17% with TESK1; 33% in the assay on TGFBR1; 0% in the assay on TGFBR2; 98.7% in the assay with TIE1. Also, the “%Inh” value in the assay with TIE2 came out at 99.8%; with TLK1, 14%.
On to `Nc1nc(-c2ccc3c(N)n[nH]c3c2)cc(N2CCCC2)n1` [GSK2227430], for which the “%Inh” value in the assay on SRPK3 is 0%; with STK16, 8%; in the assay on STK33, 0%; with STK35, 0%; in the assay on STK36 it was 0%; in the assay on STK39, 0%. Besides, the “%Inh” value with SYK, in the assay on SgK110, in the assay with TAK1, with TAOK1, in the assay on TAOK2 and in the assay on TAOK3 was 0% throughout. Also, the “%Inh” value is 18% with TBK1; 0% in the assay with TEC; 2% in the assay on TESK1; 0% with TGFBR1; 0% with TGFBR2; 0% with TIE1. Besides, the “%Inh” value is recorded as 0% in the assay with TIE2 and 3% in the assay on TLK1.
For the compound `O=C(NOCC1CC1)c1ccc(F)c(F)c1Nc1ccc(I)cc1Cl`, the “%Inh” value in the assay with SRPK3 is on record as 7%; in the assay with STK16 it was 0%; in the assay on STK33 it was 0%; with STK35 it was 0%; in the assay with STK36, 0%; in the assay on STK39, 0%. The “%Inh” value with SYK was 0%; with SgK110 it was 0%; in the assay on TAK1 it was 11%; in the assay on TAOK1, 0%; with TAOK2, 0%; in the assay with TAOK3, 0%. Besides, the “%Inh” value in the assay on TBK1 was determined as 0%; with TEC it was 0%; in the assay with TESK1, 4%; in the assay on TGFBR1, 0%; in the assay on TGFBR2, 0%; in the assay on TIE1, 0%. The “%Inh” value was determined as 0% in the assay on TIE2 and 3% in the assay with TLK1.
On to `Cn1ccc2ncnc(Oc3ccc(NC(=O)Nc4ccncc4)c(Cl)c3)c21`, for which the “%Inh” value came out at 0% in the assay with SRPK3; 10% with STK16; 0% in the assay with STK33; 0% with STK35; 5% with STK36; 100% in the assay on STK39. The “%Inh” value in the assay on SYK is on record as 3%; with SgK110, 30%; with TAK1 it was 0%; in the assay on TAOK1, 0%; in the assay on TAOK2 it was 0%; with TAOK3, 0%. The “%Inh” value amounted to 22% in the assay with TBK1; 0% in the assay with TEC; 0% in the assay on TESK1; 10% in the assay with TGFBR1; 0% in the assay with TGFBR2; 0% in the assay with TIE1. The “%Inh” value in the assay with TIE2 is 5%; with TLK1, 0%.
As to `Cc1cn2c(=O)cc(N3CCOCC3)nc2n1Cc1cccc(Cl)c1Cl` [GSK2334006], the “%Inh” value is given as 0% with SRPK3; 14% in the assay on STK16; 4% in the assay on STK33; 3% in the assay with STK35; 0% in the assay on STK36; 17% in the assay with STK39. The “%Inh” value in the assay on SYK was determined as 21%; in the assay with SgK110, 0%; in the assay on TAK1 it was 0%; with TAOK1, 0%; with TAOK2, 0%; with TAOK3 it was 0%. Moreover, the “%Inh” value with TBK1 was determined as 0%; in the assay with TEC, 12%; in the assay on TESK1, 17%; in the assay on TGFBR1, 15%; with TGFBR2, 0%; with TIE1, 50%. Besides, the “%Inh” value with TIE2 was 19%; in the assay on TLK1, 17%.
Consider `[2H]C([2H])(c1cccc(C(F)(F)F)c1C)n1ccn2c(=O)nc(N3CCOCC3)cc12` [GSK2336394], for which the “%Inh” value is given as 0% in the assay on SRPK3; 0% with STK16; 0% in the assay on STK33; 0% with STK35; 0% with STK36; 1% in the assay with STK39. Moreover, the “%Inh” value with SYK is 42%; with SgK110, 0%; with TAK1, 0%; in the assay with TAOK1 it was 0%; in the assay on TAOK2 it was 0%; in the assay with TAOK3 it was 0%. Besides, the “%Inh” value with TBK1 came to 10%; with TEC, 0%; with TESK1, 26%; with TGFBR1, 5%; with TGFBR2, 32%; with TIE1, 11%. The “%Inh” value in the assay on TIE2 and in the assay with TLK1 was 0% in each case.
As to `NS(=O)(=O)c1cccc(-c2ccc3ncc(N4CCOCC4)nc3c2)c1` [GSK1535721], the “%Inh” value in the assay on SRPK3 is 0%; in the assay on STK16, 16%; with STK33 it was 0%; in the assay with STK35, 0%; in the assay with STK36, 5%; in the assay with STK39 it was 1%. For the same compound, the “%Inh” value in the assay with SYK amounted to 0%; with SgK110, 1%; with TAK1, 16%; in the assay with TAOK1 it was 14%; in the assay on TAOK2, 0%; with TAOK3, 4%. In addition, the “%Inh” value is given as 17% in the assay with TBK1; 18% in the assay on TEC; 0% with TESK1; 6% in the assay with TGFBR1; 0% in the assay with TGFBR2; 0% in the assay on TIE1. Also, the “%Inh” value with TIE2 came out at 0%; with TLK1 it was 9%.
